Rce1 inh: blocks yeast Ras-converting enzyme; yeast membranes, quenched prenylated peptide cleavage fluorescence; calls only; 0.27% of 290,000 active; AID 2563;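 active = fall in fluorescence gain of 50% or more versus controls, with final raw signal at or below 3038400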
Rtt109 HAT inh: C. albicans Rtt109 histone acetyltransferase inhibition. 0.16% of 330,000 active. inhibition, % at 34.9 µM. purified Rtt109/Vps75, ThioGlo CoA-SH fluorescence, 4 h. Q5AAJ8. AID 540336;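 active = inhibition of at least 50% in every replicate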
Target sequence (Q5AAJ8 whole entry, looked up): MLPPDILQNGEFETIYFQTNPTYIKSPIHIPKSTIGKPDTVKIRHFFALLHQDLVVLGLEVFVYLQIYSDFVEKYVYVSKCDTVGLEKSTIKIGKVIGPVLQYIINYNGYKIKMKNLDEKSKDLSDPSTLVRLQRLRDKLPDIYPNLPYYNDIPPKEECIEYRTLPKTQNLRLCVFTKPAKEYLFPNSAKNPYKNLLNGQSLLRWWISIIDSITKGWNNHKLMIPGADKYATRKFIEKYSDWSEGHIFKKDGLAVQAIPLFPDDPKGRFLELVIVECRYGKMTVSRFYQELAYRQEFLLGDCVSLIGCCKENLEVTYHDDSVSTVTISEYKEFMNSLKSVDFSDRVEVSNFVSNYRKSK
ALR inh: blocks human ALR sulfhydryl oxidase activity; 3.8% of 290,000 active; inhibition, % (concentration not given with the values); AID 485317; P55789; purified ALR, DTT oxidation, H2O2 HRP-luminol luminescence;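 active = mean replicate inhibition above about 79%, with every replicate also reaching it, limit read from the data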
Target sequence (P55789 whole entry, looked up): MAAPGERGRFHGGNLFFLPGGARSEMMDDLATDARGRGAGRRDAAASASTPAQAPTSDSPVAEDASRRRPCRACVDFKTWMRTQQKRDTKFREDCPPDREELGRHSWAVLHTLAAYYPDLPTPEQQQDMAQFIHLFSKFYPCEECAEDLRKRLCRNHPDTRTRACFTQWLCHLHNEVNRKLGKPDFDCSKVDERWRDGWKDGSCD
GRK2 aptamer HTS: inhibitors of human GRK2 displacing RNA aptamer; inhibition of aptamer binding, % at 10 µM; AID 488847; P25098; bead flow cytometry, FAM-aptamer displacement from GRK2; 0.59% of 330,000 active;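 active = inhibition of aptamer binding above 40%, roughly 3 SD of noise, on plates passing a quality check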;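 note: median bead fluorescence of bound FAM aptamer so fluorescent compounds give negative values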
HDAC3 inhib: human HDAC3 inhibition | O15379 | recombinant HDAC3, fluorogenic peptide/trypsin coupled, fluorescence | inhibition, % at 8.3 µM | 0.15% of 320,000 active | AID 2718; in the data active = inhibition above about 26%, passing the limit was not always enough
Efflux pump inh: inhibitors of Candida antifungal efflux pumps expressed in yeast; S. cerevisiae Candida pump triplex, Nile Red efflux; inhibition, % at 10 µM; 0.44% of 330,000 active; AID 485275;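 active = plate passing quality check with inhibition over a set limit, or well fluorescence over plate mean plus 4 SD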;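 note: Nile Red retained in pooled yeast measured as flow cytometry median fluorescence; higher means more Nile Red kept so more efflux inhibition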
GRK2 CP1: human GRK2 inhibition confirmation, cherry pick 1; bead-bound GRK2, FAM-aptamer displacement, flow cytometry; aptamer displacement, % at 10 µM; 4% of 2,000 active; shares compounds with GRK2 aptamer HTS; AID 504451;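 active = aptamer displacement above 40%, near three times the noise of non-fluorescent compounds, on plates passing quality checks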;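 note: negative values mostly reflect intrinsic compound fluorescence rather than true enhancement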
Aptamer quench: fluorescent aptamer quenching in GRK2 counter-screen dose response; shares compounds with GRK2 aptamer HTS; 110 tested, under 10 active; fluorescence change (kMESF span), kMESF (no concentration beside the values); Fluorescent RNA aptamer beads, flow cytometry; active compounds read high;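 active = compounds whose bead fluorescence drops by more than 37 kMESF across the dose range, marking them as dye quenchers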
FAM quench CP1: aptamer fluorescence quenching in GRK2 counter-screen | fluorescence response (% of DMSO), % at 10 µM | 2,000 tested, under 10 active | shares compounds with GRK2 aptamer HTS | Carboxyfluorescein RNA aptamer on beads, flow cytometry quenching; active compounds read low;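 active = compounds that quench the bead-bound fluorescent RNA probe, cutting fluorescence to under half of the solvent control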;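 note: counterscreen run without GRK2 so only probe quenching by compound is measured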
GRK2 confirm 2: confirmation of human GRK2 inhibitors binding RNA aptamer site; inhibition of aptamer binding, % at 10 µM; shares compounds with GRK2 aptamer HTS; 360 tested, under 10 active; bead-bound GRK2, FAM-aptamer displacement, flow cytometry; AID 504782;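 active = inhibition of aptamer binding above 40%, about triple the noise seen with nonglowing compounds, on plates passing quality control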;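 note: negative values mostly come from compounds that fluoresce themselves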
FAM quench SP: aptamer fluorescence quenching in GRK2 counter-screen; shares compounds with GRK2 aptamer HTS; carboxyfluorescein RNA aptamer beads, flow cytometry quenching; active compounds read low; fluorescence response vs DMSO, % at 10 µM; 360 tested, under 10 active;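 active = response vs DMSO under 50%, meaning signal dropped by over half, treated as fluorescence quencher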;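 note: labelled aptamer on streptavidin beads without GRK2 as a quench counter-screen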
A number is an active result; – = inactive; ? = inconclusive; · = no result given; + = active, no number. Compounds with a hit are over-represented: about 4.5% of the library has one in this group of screens.

SMILES	Rce1 inh	Rtt109 HAT inh	ALR inh	GRK2 aptamer HTS	HDAC3 inhib	Efflux pump inh	GRK2 CP1	FAM quench CP1	others
NNC(=O)c1ccc(CSc2n[nH]c(=O)[nH]c2=O)cc1	–	–	?	–	–	–	·	·
CCCS(=O)(=O)N1CCC(C(=O)NCCN(CC)c2ccccc2)CC1	–	–	–	–	–	–	·	·
CCCCNC(=O)c1ccc2c(=O)n(CCCOCC)c(=S)[nH]c2c1	–	–	–	–	–	–	·	·
CCOc1ccc(C(C(=O)NC(C)(C)C)N(CCOC)C(=O)CCC(=O)Nc2ccccn2)cc1 (centres undefined)	·	–	–	–	–	–	·	·
O=C(C1CCN(c2ccc(N3CCOCC3)nn2)CC1)N1CCc2ccccc2C1	–	–	–	–	–	–	–	–
COc1cc(OC)cc(C(=O)NCc2ccc3c(c2)cc(C)n3C)c1	–	–	–	82	–	–	–	–
CCOc1cc(C)c(S(=O)(=O)Nc2ccc(Cl)cn2)cc1C	–	–	–	46.0	–	–	·	·	GRK2 confirm 2=–;FAM quench SP=–
O=C(/C=C/c1ccc(O)c(O)c1)O[C@@H]1C[C@](O)(C(=O)O)C[C@@H](O)[C@H]1O	–	–	99.8	–	–	–	–	–
Cc1c(NS(=O)(=O)c2cccc(C(=O)NCc3ccccc3Cl)c2)c(=O)n(-c2ccccc2)n1C	·	–	·	·	·	·	–	–
CCOc1ccc(CCNC(=O)c2cc([N+](=O)[O-])ccc2N2CCOCC2)cc1OCC	–	–	–	–	–	–	·	·
O=C(c1ccc(Cl)nc1)N1CCN(S(=O)(=O)c2ccc(Cl)cc2)CC1	–	–	–	–	–	–	·	·
O=C(O)c1ccc(/C=N/Nc2nc3ccccc3[nH]2)cc1	–	–	–	95	–	–	–	–
O=C1OC(CC(=O)N(Cc2nnc(-c3ccccc3Cl)o2)C2CC2)c2ccccc21 (centres undefined)	·	–	–	–	–	–	·	·
COCC(C)n1c(SCC(=O)NC(=O)NCc2ccccc2)nc2ccccc2c1=O (centres undefined)	·	–	–	–	–	–	·	·
COc1ccc(Cc2nnc(SCC(=O)Nc3ccccc3C)n(N)c2=O)cc1	–	–	–	100	–	–	–	–
COc1ccc(-c2cn[nH]c2N)cc1	–	–	91	63	–	–	–	–
O=C(c1ccco1)N1CCN(Cc2nc3cc(Cl)ccc3c(=O)[nH]2)CC1	–	–	–	–	–	–	·	·	GRK2 confirm 2=–;FAM quench SP=–
COc1ccc(NC(=O)CCc2nnc3ccc(N4CCC(C)CC4)nn23)cc1	–	–	–	–	–	–	·	·
O=C(Nc1cccnc1)c1cc2cc(Br)ccc2o1	–	–	·	–	–	–	·	·
CC(C)Cc1cc(C(=O)Nc2ccc3c(c2)OCO3)no1	–	–	–	74	–	–	–	–
COc1cccc(/C=N/NC(=O)CC2C(=O)NN=C2C)c1O (centres undefined)	–	–	97	66	–	–	–	–
O=C(O)c1c2c(nc3ccc(S(=O)(=O)N4CCC(C(=O)N5CCCCC5)CC4)cc13)CCCC2	·	–	–	84	–	–	–	–
CCCOc1cccc(C2C(C(=O)c3cccs3)=C(O)C(=O)N2CCN2CCOCC2)c1 (centres undefined)	–	–	·	–	–	–	·	·
CC(=O)NC12CC3CC(C1)CC(C(=O)N1CCN(S(=O)(=O)c4ccc(C(C)C)cc4)CC1)(C3)C2	–	–	–	–	–	–	·	·
COc1ccc(F)cc1C(=O)C1CCCN(C(=O)C2=C(C)OCCO2)C1 (centres undefined)	–	–	–	–	–	–	·	·
SMILES	Rce1 inh	Rtt109 HAT inh	ALR inh	GRK2 aptamer HTS	HDAC3 inhib	Efflux pump inh	GRK2 CP1	FAM quench CP1	others
O=c1[nH]c(CN2CCN(c3ccc(F)cc3)CC2)nc2ccccc12	–	–	?	–	–	–	·	·
CCn1c(SC(C)C(=O)O)nc2sc3c(c2c1=O)CCC3 (centres undefined)	·	–	–	68	–	–	–	–	GRK2 confirm 2=–;FAM quench SP=–
COCCCn1c(SCC(=O)N(C)C)nnc1-c1ccccc1	–	–	–	99	–	–	–	–
O=C(COC(=O)c1cc(=O)c2ccccc2o1)Nc1ccccc1F	·	–	–	–	–	–	·	·
O=C(c1cccs1)N1CCN(Cc2nc3ccccc3c(=O)[nH]2)CC1	–	–	–	–	–	–	·	·	GRK2 confirm 2=–;FAM quench SP=–
O=C(/C=C/c1ccco1)NCc1ccco1	–	–	–	60	–	–	–	–
O=C(NCc1ccccc1F)C1CCCN(S(=O)(=O)N2CCOCC2)C1 (centres undefined)	–	–	–	–	–	–	–	–
CCCCCCCCC(=O)N/N=C(\C)c1cccnc1	–	–	·	–	–	–	·	·
CCN1CCN(C(=O)C(C)Sc2nc3nc(C)cc(C)n3n2)CC1 (centres undefined)	·	–	–	–	–	–	·	·
CCOC(=O)c1ccccc1NC(=O)COC(=O)c1ccccc1C(=O)N(C)c1ccccc1	–	–	·	44	–	–	–	–
O=C(Oc1ccc(Cl)c2ccccc12)N1CCCCC1	–	–	–	99	–	–	–	–
CCOc1ccc(CCNC(=O)c2cn(C)c3ccc(S(=O)(=O)N4CCOCC4)cc3c2=O)cc1OCC	–	–	–	–	–	–	·	·
Cc1nc2c(ccc3c2ccc2nc(C)sc23)s1	–	·	–	–	–	–	·	·	GRK2 confirm 2=–;FAM quench SP=–
COc1ccccc1-c1cc(C(F)(F)F)nc(S(=O)(=O)CCCC(=O)NCc2ccc(F)cc2)n1	+	–	–	48.0	–	–	–	–	GRK2 confirm 2=–;FAM quench SP=–
COc1ccc(N2CCN(C(CNS(=O)(=O)c3ccccc3)c3ccccc3)CC2)cc1 (centres undefined)	–	–	–	47.0	–	–	–	–	Aptamer quench=–
O=C(NCCNC(=O)c1ccc(-c2ccc(Cl)c(Cl)c2)o1)c1cnccn1	–	–	–	–	–	–	·	·
COc1ccc(/C=N/Nc2cc(C)nc3ccc(Br)cc23)cc1	–	–	–	–	–	–	·	·
O=[N+]([O-])c1cc(C(F)(F)F)ccc1Sc1ccc2ccccc2n1	·	–	–	–	–	–	–	–
CNS(=O)(=O)c1cccc(C(=O)OCC(=O)NC2CCCC2)c1	–	–	–	–	–	–	·	·

Assay outcomes: PubChem BioAssay, several laboratories
